Bioassay records as filed in PubChem BioAssay.
MazEF act: activators of E. coli MazEF toxin-antitoxin RNase; P0AE70; 350,000 tested, 0.32% active; FAM/BHQ RNA-DNA oligo cleavage fluorescence, 5 h; activation, % at 20 µM; in the data active = activation above about 50%
Anthrax LF prot: inhibitors of Bacillus anthracis lethal factor protease. P15917. multiplex microsphere protease cleavage assay, LF. inhibition, % at 10 µM. 360,000 tested, 0.12% active. AID 588501; note: plate controls were buffer without enzyme for full effect and enzyme alone for no effect
Target sequence (P15917 whole entry, looked up): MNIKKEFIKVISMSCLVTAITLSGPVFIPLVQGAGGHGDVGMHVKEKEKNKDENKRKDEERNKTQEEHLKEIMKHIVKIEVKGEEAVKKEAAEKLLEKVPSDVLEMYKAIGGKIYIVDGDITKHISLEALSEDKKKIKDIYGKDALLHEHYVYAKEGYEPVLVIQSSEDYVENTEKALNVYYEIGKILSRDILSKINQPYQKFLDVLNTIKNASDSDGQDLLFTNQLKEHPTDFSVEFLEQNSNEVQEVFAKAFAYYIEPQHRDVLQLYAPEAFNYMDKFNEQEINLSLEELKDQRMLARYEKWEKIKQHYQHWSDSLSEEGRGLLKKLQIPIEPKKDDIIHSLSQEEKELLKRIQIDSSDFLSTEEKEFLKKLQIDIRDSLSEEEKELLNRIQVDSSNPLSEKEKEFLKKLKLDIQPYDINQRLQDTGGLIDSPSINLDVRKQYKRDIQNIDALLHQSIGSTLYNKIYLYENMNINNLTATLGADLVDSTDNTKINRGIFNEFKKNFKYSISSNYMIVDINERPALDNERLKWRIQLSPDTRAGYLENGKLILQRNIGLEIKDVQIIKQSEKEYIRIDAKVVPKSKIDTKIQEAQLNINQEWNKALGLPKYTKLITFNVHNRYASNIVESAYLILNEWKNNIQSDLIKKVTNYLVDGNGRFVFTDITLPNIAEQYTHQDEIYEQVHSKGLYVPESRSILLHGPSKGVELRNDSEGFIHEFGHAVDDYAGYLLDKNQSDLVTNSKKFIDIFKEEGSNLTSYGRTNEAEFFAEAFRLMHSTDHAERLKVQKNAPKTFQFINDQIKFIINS
Bead autofluor: compound fluorescence in toxin protease inhibitor counterscreen; 360,000 tested, 3.1% active; compound autofluorescence counterscreen, microsphere flow cytometry; active compounds read high; AID 624483; fluorescence intensity (no concentration beside the values); in the data active = fluorescence intensity above about 16000; inconclusive = no clear call, values can overlap the other calls
BoNT A protease: blocks Botulinum neurotoxin A light chain protease | inhibition, % at 10 µM | multiplex microsphere protease substrate cleavage, flow cytometry | 360,000 tested, 0.17% active | AID 588499; note: plate controls were buffer without enzyme for full effect and enzyme alone for no effect
BoNT F protease: blocks Botulinum neurotoxin F light chain protease; inhibition, % at 10 µM; AID 588497; 360,000 tested, 0.22% active; Multiplex microsphere protease cleavage assay, flow cytometry; in the data active = inhibition above about 35%, passing the limit was not always enough; inconclusive = no clear call, values can overlap the other calls; note: plate controls were buffer without enzyme for full effect and enzyme alone for no effect
PriA SSB inh: inhibitors of Klebsiella pneumoniae PriA binding to SSB C-terminal tail; AlphaScreen SSBct-PriA binding, biotinylated peptide; inhibition, % at 33 µM; 430,000 tested, 0.6% active; AID 1272365; in the data active = inhibition mostly above about 37%, no sharp cut-off; inactive = mostly below about 20%;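 note: plate controls were negative control peptide for no effect and reference peptide for full effect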
* hit, by the source's call; ? = inconclusive; · = no result shown; ! = a repeat was not active. Compounds with a hit are over-represented: about 3.3% of the library has one in this group of screens. Cut-off read from the data, not from the text of the source, unless noted: active = inhibition above about 30%; inconclusive = no clear call, values can overlap the other calls; inactive = below that.

SMILES | MazEF act | Anthrax LF prot | Bead autofluor | BoNT A protease | BoNT F protease | PriA SSB inh
COc1ccc(Br)cc1S(=O)(=O)Nc1ncccn1 | · | · | · | · | · | 0
O=C(c1cc(-c2ccc3c(c2)OCO3)on1)N1CCN(c2ccccc2)CC1 | 2 | -6 | 18888* | 6 | 3 | 0
Cc1cc2cc(CNC(=S)Nc3ccc(OC(F)F)cc3)ccc2n1C | 19 | -111 | 1428 | 66* | -126 | 22
CCS(=O)(=O)C1CN(S(=O)(=O)c2ccc(-n3cccn3)cc2)C1 | · | · | · | · | · | -10
COc1cccc(-c2ccc(=O)n(CC(=O)Nc3cc4c(cc3NC(C)=O)OCCO4)n2)c1 | -6 | 1 | 21027* | ? | -1 | -17
COc1ccc(C2C(=O)N(C3CCCCC3)CC(=O)N2CCc2ccccc2)cc1OC (configuration not stated) | -1 | -1 | 21105* | -3 | -5 | -17
COc1ccc(NC(=S)NCCc2ccccc2OC)c(OC)c1 | 11 | -8 | 16398* | 0 | -1 | 13
Cc1cc(C)c(S(=O)(=O)Nc2cccnc2)c(C)c1 | 6 | 0 | 22484* | 2 | 2 | -15
CS(=O)(=O)c1ccc(C(=O)Nc2nc(-c3ccccn3)cs2)cc1 | · | · | · | · | · | 75*
COC(=O)c1cccc(COC(=O)c2ccc(CS(=O)(=O)c3ccc(C)cc3)cc2)c1 | 4 | 4 | 9419 | 1 | -4 | -24
Cc1ccc(C)c2sc(N(CCCn3ccnc3)C(=O)c3ccco3)nc12 | · | · | · | · | · | -20
Cc1ccc(CN2CCN(/N=C/c3ccc(O)c(O)c3)CC2)cc1 | 0 | 17 | 3261 | 1 | -1 | ·
Cc1c(NC(=O)Nc2ccccc2)c(=O)n(-c2ccccc2)n1C | 12 | -7 | 4277 | 2 | 10 | -3
COCCN1CCCc2ccc(NS(=O)(=O)Cc3cccc(C)c3)cc21 | · | · | · | · | · | 40*
COc1ccc(S(=O)(=O)Nc2ccc3c(c2)CN(C(=O)c2ccco2)CC3)cc1C | · | · | · | · | · | 7
CN(c1ccccc1C(=O)Nc1ccc(S(=O)(=O)N2CCCC2)cc1)S(C)(=O)=O | 8 | 2 | 6129 | 0 | 9 | -10
O=C(NCCS(=O)(=O)N1CCN(c2ncccn2)CC1)c1ccco1 | · | · | · | · | · | -1
CC(=O)Nc1ccc(OCC(O)Cn2cnc3ccccc32)cc1 (configuration not stated) | 2 | -3 | 9717 | 1 | 2 | -1
CC1(C)C(=O)OC(c2cccs2)C(C)(C)C1=O (configuration not stated) | -1 | -5 | 19729* | 0 | 0 | -8
Cc1cc(NC(=O)c2ccc(Cl)cc2Cl)nc2c1c(=O)oc1ccccc12 | · | · | · | · | · | -14
COc1ccccc1NC(=O)Cn1cc(-c2nnc(-c3ccccc3)o2)c2ccccc21 | · | · | · | · | · | -1
O=C(/C=C/c1ccc([N+](=O)[O-])cc1)Nc1nnc(C2=COCCO2)o1 | · | · | · | · | · | -4
COc1ccc(-c2cc(CCCC(=O)NCCc3ccc(OC)cc3OC)no2)cc1 | -23 | -2 | 24435* | -2 | -2 | -10
CCOC(=O)c1c(C)[nH]c(C)c1C(=O)COC(=O)[C@@H](NC(=O)c1ccccc1OCC)C(C)C | -5 | -4 | 23944* | -2 | -3 | -1
COc1ccc(SCC2CCN(C(=O)Nc3ccc4c(c3)OCO4)CC2)cc1 | · | · | · | · | · | 19
SMILES | MazEF act | Anthrax LF prot | Bead autofluor | BoNT A protease | BoNT F protease | PriA SSB inh
COC(=O)CN(C#N)c1nc(N(C)C)nc(N(C)C)n1 | 7 | -2 | 4153 | 0 | 3 | -1
N=C(N)c1ccc(/C=C/c2ccc(C(=N)N)cc2O)cc1 | 60* | -6 | 5204 | ? | ? | 6
CCCOc1cccc(C(=O)N(Cc2ccc(OC)c(OC)c2)C2CCS(=O)(=O)C2)c1 (configuration not stated) | -10 | -2 | 23243* | -1 | -3 | -6
NC(=O)CSc1nnc(Cn2c(=O)sc3ccccc32)n1-c1cccc(Cl)c1 | 4 | -2 | 16396* | 0 | 1 | -8
CC(Nc1cc(N2CCNCC2)ccc1[N+](=O)[O-])c1ccccc1 (configuration not stated) | 11 | -2 | 2230 | -1 | -13 | 13
CCOc1ccc(C2SCC(=O)Nc3c2c(=O)[nH]n3C2CCCCCC2)cc1 (configuration not stated) | -4 | -6 | 24510* | ? | -8 | -6
O=C(NCCCN1CCN(c2ccccc2F)CC1)Nc1ccccc1[N+](=O)[O-] | 9 | -4 | 3527 | 0 | -6 | 13
Cc1ccc(Cl)cc1S(=O)(=O)NCC1(c2cccs2)CCOCC1 | · | · | · | · | · | -7
O=C(NCCN1CCC(c2cccs2)CC1)Nc1ccccc1Cl | · | · | · | · | · | 3
CCCCc1ccc(-c2ccc(Br)cc2)nc1 | 0 | -3 | 11774 | 0 | -19 | -17
O=c1c2ccccc2[se]n1-c1ccccc1 | -15 | 4 | 7730 | 81* | 38* | 30
COc1ccc(-c2noc(CS(=O)(=O)c3cc(C)c(C)cc3C)n2)cc1OC | · | · | · | · | · | -18
c1ccc(Cc2nnc3sc(-c4ccncc4)nn23)cc1 | 1 | -1 | 23785* | -1 | 0 | -6
COc1ccc(NC(C)=CC(=O)c2ccccc2)cc1 | · | · | · | · | · | -5
O=c1cccc2n1CC1CC2CN(C(=S)NCc2ccccc2)C1 (configuration not stated) | · | · | · | · | · | -8
CN(C)C=Nc1ncn(-c2ncc(C(F)(F)F)cc2Cl)n1 | · | · | · | · | · | -1
O=S(=O)(Cc1ccco1)[C@H]1CCNC1 | · | · | · | · | · | -5
COc1ccccc1-n1c(SCC(N)=O)nnc1-c1ccc(S(=O)(=O)N2CCCCC2)cc1 | 7 | 0 | 22234* | 0 | 4 | -3
COc1ccc(N2CCN(C3CC(=O)NC3=O)CC2)cc1 (configuration not stated) | -8 | -5 | 24614* | ? | -10 | -1
Cc1ccc(-c2nnc(N3CCN(C(=O)COc4ccccc4)CC3)c3ccccc23)cc1 | 3 | -4 | 16269* | 1 | -2 | 13
O=C(c1cccs1)N1CCN(C2CCCCC2)CC1 | -4 | -4 | 20556* | ? | 4 | -1
COCCn1c(N)c(C(=O)NCc2cccs2)c2nc3ccccc3nc21 | -9 | 13 | 20185* | 9 | 0 | -58
Brc1ccc(-c2nnc3sc(CNCc4ccco4)cn23)cc1 | · | · | · | · | · | -2
O=C(O)C1CC=CCC1C(=O)NCc1ccccc1 (configuration not stated) | 6 | -2 | 22945* | -1 | 1 | -7
COC(=O)Cc1c[nH]c2cccc(OCC(O)CN(Cc3ccc([N+](=O)[O-])cc3)C(C)(C)C)c12 (configuration not stated) | 4 | -6 | 24016* | -3 | -9 | 18
CCOC(=O)Cc1nc(-c2cnccn2)n[nH]1 | · | · | · | · | · | -23
COC(=O)c1scc(C)c1NN=C(C)c1cc(F)c(Cl)cc1F | · | · | · | · | · | -6
Cn1c(=O)[nH]c(=O)c2c1nc(OC(=O)c1ccccc1)n2CC(O)COc1ccc(F)cc1 (configuration not stated) | -1 | 1 | 16708* | -1 | -4 | 2
O=C(Cn1c(=O)oc2cc(S(=O)(=O)N3CCCC3)ccc21)NC1CCCCC1 | -10 | -6 | 4536 | 0 | -5 | -13
